# Screening data from PubChem.
# Shown are actives, neighbours in structure and some others; about 7.9% of the full set was active somewhere.
# KB-3-1 tox = KB-3-1 parental cell cytotoxicity. Potency, µM (doses to about 46.1 µM), usual class: cytotoxic. 1.4% of 400,000 active. KB-3-1 viability, CellTiter-Glo ATP luminescence, 72 h; note: nearly all actives have a fitted effect of over 60% in size
#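 Here the drug-naive KB-3-1 line serves as comparator for MDR sub-line selectivity; cells received compound titrations, 72 h at 37 °C, then CellTiter-Glo readout.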
# HT1080NT lethal = kills 2HG-producing HT-1080-NT fibrosarcoma cells | HT-1080-NT fibrosarcoma viability, CellTiter-Glo ATP luminescence, 48 h | Potency, µM (doses to about 46.1 µM), usual class: cytotoxic | 1.6% of 360,000 active;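 note: NT is the 2HG producing partner of a matched IDH1 knockdown line; nearly all actives have a fitted effect of over 55% in size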
#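 HT-1080-NT fibrosarcoma cells (2HG-overproducing), 750 cells/well in RPMI with 5% FBS, dosed after 2 h and incubated 48 h at 37C. CellTiter-Glo luminescence normalized to DMSO and no-cell wells; concentration-response curves fitted and classed.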
# SW480 rereplic = DNA re-replication induction in SW480 cells; SW480 DNA re-replication, Hoechst DNA content imaging, 48 h; Potency, µM (top dose mostly 46.1 µM), usual class: activators; 1.8% of 340,000 active; AID 624297; note: nearly all actives have a fitted effect of over 55% in size
#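 Treated cells incubate 48 hr (37 C, 5% CO2), are stained 40 min with Hoechst, and nuclear fluorescence is enumerated; a rise in nuclei with high DNA signal marks re-replication.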
# KB-V1 MDR tox = KB-V1 MDR subline cytotoxicity; KB-V1 MDR cells viability, CellTiter-Glo, 72 h; 3.4% of 400,000 active; Potency, µM (titrated, usually from 46.1 µM), actives largely listed as cytotoxic; note: nearly all actives have a fitted effect of over 60% in size
#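 KB-V1, DMEM (no phenol red) + 10% FBS; cpd pin-transferred, titration series; 72 h, 37 degrees C; CellTiter-Glo, luminescence. Data normalized, curve-fit.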
# HT1080 IDH1KD tx = HT-1080 IDH1 knockdown cell toxicity (counter line); HT-1080 IDH1 knockdown viability, ATP luminescence, 48 h; Potency, µM (highest dose often 46.1 µM), hits mostly cytotoxic; 2% of 360,000 active
#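 Assay cells: HT-1080 with IDH1 knockdown, 750 per well, RPMI/5% FBS. Exposure: 48 h at 37 °C following 2 h pre-incubation. Read: CellTiter-Glo luminescence; fitted concentration-response, curve class assigned.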
# MCF10A rerep = induces DNA re-replication in MCF 10a normal breast cells | Potency, µM (highest dose often 46.1 µM), actives largely listed as activators | 2.9% of 350,000 active | MCF 10A DNA re-replication, Hoechst nuclear intensity, 48 h; note: nearly all actives have a fitted effect of over 50% in size
# Hits are given with their value; i = inactive; ? = inconclusive; nt = no result shown. Calls come from the whole dose curve; as a rule, active = well fitted curve in the direction sought with a large enough effect; inconclusive = small, poorly fitted or top-dose-only effect, or another doubt; inactive = no such curve, though single readings can be large; an effect the other way counts as inactive or inconclusive.
SMILES,KB-3-1 tox,HT1080NT lethal,SW480 rereplic,KB-V1 MDR tox,HT1080 IDH1KD tx,MCF10A rerep
CCCOc1ccc(C(=O)Nc2ccc(S(=O)(=O)N3C[C@@H]4C[C@@H](C3)c3cccc(=O)n3C4)cc2)cc1,?,8.2µM,i,i,?,i
Cc1nn(-c2ccccc2)c(C)c1C(=O)Nc1nnc(-c2ccco2)o1,?,i,?,5.8µM,i,i
CCc1ccc(-c2cc(C(F)(F)F)n3nc(C(=O)Nc4cnn(Cc5ccc(C)cc5)c4)cc3n2)s1,i,?,i,3.66µM,3.16µM,?
O=Cc1cc2c3c(c1)CCCN3CCC2,i,nt,nt,i,nt,nt
CCCCn1nnnc1C(C1CC1)N1CCN(C/C=C/c2ccccc2)CC1 (centres undefined),i,i,nt,i,i,nt
CC1=Nc2cc(C(=O)NCc3ccccc3Cl)ccc2Sc2c(C)ccc(C)c21,1µM,nt,nt,1.5µM,nt,nt
Cc1ccc(-c2nc(-c3ccccn3)no2)cc1Cl,?,?,i,i,?,i
CC1(C)O[C@H]2[C@@H](O1)[C@@H](C(=O)Nc1ccccc1O)O[C@@H]1OC(C)(C)O[C@@H]12,i,nt,nt,?,nt,nt
Cc1cccc(NC(=O)N2CCN(C(=O)c3nsc4ccccc34)CC2)c1C,i,nt,nt,i,nt,nt
CCN(CC)CCCN(c1ccccc1)C1Cc2ccccc2C1,nt,nt,?,nt,nt,i
COc1ccc(C(=O)NC2CCCc3c2cnn3-c2cccc(C)c2C)o1 (centres undefined),?,21µM,i,?,?,?
CC(=O)Nc1ccc(S(=O)(=O)N(CCCN2CCOCC2)Cc2cccs2)cc1,i,i,i,i,i,1.2µM
O=C1NC(Cc2ccccc2)c2nc3ccc(F)cc3c(=O)n2-c2cc3ccccc3cc21 (centres undefined),?,5.8µM,nt,20.6µM,5.8µM,nt
Nc1ncn([C@H]2C[C@H](O)[C@@H](CO)O2)c(=O)n1,i,i,0.231µM,i,i,i
C[C@H](CO)N1C[C@H](C)[C@H](CN(C)C(=O)c2cc(-c3ccccc3)on2)OCc2cnnn2CCCC1=O,i,i,nt,i,i,nt
Cc1[nH]c2ccccc2c1CCO,i,i,i,i,i,i
C[n+]1cn(/N=C/c2ccccc2)c2ccccc21,i,i,i,i,?,i
CCCCCCCCCn1c2c(c(=N)c3c1CCC3)CCC2,1.03µM,1.46µM,i,i,?,?
Cc1cc(O)c(NC(=S)NC(=O)c2ccc(-c3ccc(Cl)cc3)o2)cc1C,i,?,i,i,?,16µM
Cc1cccc(NNC(=S)Nc2ccccc2)c1,i,i,nt,i,i,nt
COc1ccc(CNC(=O)c2cnc(N3CCCC3)nc2C)c(OC)c1,i,nt,nt,i,nt,nt
O=C1CCC(C(=O)OCC(=O)N2N=C3/C(=C/c4ccccc4)CCCC3C2c2ccccc2)N1 (centres undefined),21µM,i,i,?,i,i
O=C(CSc1ccccn1)Nc1ccc2c(c1)CCC2,i,i,i,i,i,?
CCCCc1c(-c2ccccc2OC)ncn1CCc1cccc(F)c1,?,21µM,nt,16µM,18µM,nt
CCOC(=O)c1sc(NC(=O)Nc2cccc(Cl)c2)cc1C,?,?,i,13µM,?,?
SMILES,KB-3-1 tox,HT1080NT lethal,SW480 rereplic,KB-V1 MDR tox,HT1080 IDH1KD tx,MCF10A rerep
COc1ccc(CN(C)C(=O)[C@H]2O[C@@H](n3ccc(=O)[nH]c3=O)[C@H](O)[C@@H]2O)cc1OC,i,i,nt,?,i,nt
CCOC(=O)c1ccc(NC(=O)CN2C(=O)NC3(CCCCCCC3)C2=O)cc1,7.3µM,?,?,i,?,?
C[C@H](O)[C@@H]1C(=O)N2CCc3c([nH]c4ccccc34)[C@@H]2C[C@@H]1N(C)C(=O)Nc1ccccc1,i,i,nt,i,i,nt
COc1cccc(CNC(=O)c2cc(S(=O)(=O)N3CCCCCC3)cn2C)c1,i,nt,nt,i,nt,nt
COc1ccc(OC)c(CCNC(=O)C(C)n2nc(C)c3c(C)n(-c4ccccc4)nc3c2=O)c1 (centres undefined),?,i,i,?,i,i
COc1ccccc1NC(=O)c1cccc(S(=O)(=O)N2CCCCCC2)c1,i,nt,nt,i,nt,nt
O=C(O)CCc1ccc2ccccc2c1,i,nt,nt,i,nt,nt
Cc1ccc2scc(N3CCCCC3)c(=O)c2c1,i,nt,nt,i,nt,nt
CCN(CC)C(=O)Cn1c(=O)n(CCCCCC(=O)NCc2ccc(C)cc2)c(=O)c2sccc21,i,nt,nt,i,nt,nt
CCC(c1nnc(SCC(=O)Nc2nnc(-c3ccccc3)o2)n1Cc1ccccc1)N(C)C (centres undefined),i,i,i,23.1µM,i,i
Nc1nc(N2CCN(C(=O)c3ccco3)CC2)nc2ccc(Br)cc12,?,?,i,21µM,i,?
Oc1ccc2ccccc2c1C=NNc1ccccn1,?,?,7.3µM,0.52µM,?,?
CCOCCCNC(=S)Nc1ccc2nc(N3CCCC3)cc(C)c2c1,i,i,i,7.3µM,i,i
COc1ccc(NC(=S)NC(NC(=O)/C=C/c2ccccc2)C(Cl)(Cl)Cl)cc1 (centres undefined),?,?,i,i,?,?
COc1ccccc1CNC(=O)c1ccc(-c2nc(CN3CCc4ccccc43)c(C)o2)cc1,?,nt,nt,10µM,nt,nt
Cc1cc2nn(-c3ccc(F)cc3)nc2cc1N,i,i,20.6µM,i,i,20.6µM
COc1cc2c(cc1OC)C(COc1ccc(F)cc1)N(C(=O)C(C)C)CC2 (centres undefined),i,nt,nt,?,nt,nt
COc1ccc(-n2nnnc2SCC(=O)NCCc2ccccc2)cc1,i,nt,nt,i,nt,nt
Cc1ccccc1Cn1ccc(NC(=O)c2nn(C)cc2[N+](=O)[O-])n1,i,?,10µM,?,i,6.5µM
Clc1ccc(-c2csc3ncnc(N4CCc5ccccc5C4)c23)cc1,i,i,i,16µM,i,?
Cc1c(C(=O)OC2CCC(C)CC2)[nH]c2c1C(=O)CC(c1ccc(N(C)C)cc1)C2 (centres undefined),i,nt,nt,i,nt,nt
Cc1ccc(CNC(=O)CCCn2c(=O)c3ccccc3n(CC(=O)Nc3ccc(C)cc3)c2=O)cc1,i,nt,nt,i,nt,nt
C=CCn1c(SCc2nc3ccccc3[nH]2)nnc1-c1ccc(OC)cc1,i,i,i,4.6µM,i,i
COc1ccc(CNC(=O)CCc2nc3cccnc3n2Cc2ccccc2)cc1,i,nt,nt,i,nt,nt
COc1cc2c(cc1OC)n(Cc1cccc(C(F)(F)F)c1)c(=O)n1nc(-c3ccccc3)nc21,i,nt,nt,?,nt,nt
N#C/C(=C\c1ccc(-c2cc(Cl)ccc2Cl)o1)C(=O)Nc1ccccc1C(=O)O,i,nt,nt,i,nt,nt
